# Measurements from PubChem BioAssay AID1745847 (National Center for Advancing Translational Sciences (NCATS), 2022).
# The campaign covered roughly 2,100 compounds. About 670 (32%) were called active. Another 50% or so got no clear call; they are omitted. Calls come from the whole dose curve; as a rule, active = well fitted inhibition curve with a large enough effect; inconclusive = small, poorly fitted or top-dose-only effect; inactive = no such curve, though single readings can be large or run the other way. The list shows a part of the results.
# Experiment: CMV-Luciferase Counterscreen for Inhibitors of ATXN expression; note: nearly all actives have a fitted effect of over 55% in size
# Settings: HEK-293 CMV-luciferase reporter, luminescence, 24 h; series mostly up to 57.5 µM
# % is set by controls: 0 for no effect and ±100 for the full control effect; potency is the fitted concentration of half-maximal effect.
Compound,Potency,"activity change, negative = inhibition"
CCCC(=O)NC(c1ccc(Cl)cc1Cl)c1ccc2cccnc2c1O (stereo unspecified),2.51 µM (active),
O=C(Nc1nc(-c2ccc(F)c(F)c2)cs1)Nc1ccc(F)cc1F,,6.09% [at 11.4 µM] (inactive)
COc1ccc(CC(N)c2csc(NC(=O)c3cc(C(C)(C)C)nn3Cc3ccccc3)n2)cc1 (stereo unspecified),,-13.8% [at 11.4 µM] (inactive)
Cn1c(SCC(=O)N/N=C/c2ccc([N+](=O)[O-])s2)nnc1-c1ccc(Cl)cc1,15.8 µM (active),
CC[C@@H]1C(c2cccc(Cl)c2)=NN(c2ccc(Br)cc2)[C@H]1C(=O)N1CCOC1=O,inactive,
Cc1cccc2sc(NNC(=O)c3ccc(S(=O)(=O)N4CCCC(C)C4)cc3)nc12 (stereo unspecified),4.47 µM (active),
O=S(=O)([N-]c1nc2ccccc2nc1-[n+]1ccc(Cc2ccccc2)cc1)c1ccc(Br)s1,14.1 µM (active),
Cc1csc(NC(=O)COCC(=O)O)c1-c1nc2ccccc2s1,inactive,
CC[n+]1c(/C=C/N(C)c2ccccc2)oc2ccc(F)cc21,15.8 µM (active),
CCC(=O)NC(c1ccc(OC)c(OC)c1)c1cc(Cl)c2cccnc2c1O (stereo unspecified),1.41 µM (active),
Cc1c(Cl)cccc1NC(=O)N1CCCN(c2nc(-c3ccccc3)ns2)CC1,10 µM (active),
O=C(c1ccoc1)N1CCN(c2cc(-c3ccccc3)nc3cc(-c4ccccc4)nn23)CC1,10 µM (active),
CC(=O)c1cccc(-c2cnc3c(NC=O)cc(-c4ccccc4F)cn23)c1,,-18.2% [at 11.4 µM] (inactive)
CC(C)(C)OC(=O)N1CCC(c2c(C(=O)NCC3CCN(C4CCCC4)C3)cnn2-c2cccc(Cl)c2)CC1 (stereo unspecified),,-22.1% [at 11.4 µM] (inactive)
CCCC(=O)Nc1ccc2nc(SCC(=O)N3CCCC3)sc2c1,inactive,
COC(=O)N/N=C/c1cn(CC(C)COc2ccccc2)c2ccccc12 (stereo unspecified),17.8 µM (active),
CCOC(=O)N1CCN(c2ncnc3c2[nH]c2ccc(F)cc23)CC1,3.55 µM (active),
CCN1CCN(CCCNC(=O)c2ccc(/C=C3/Sc4ccccc4N(Cc4ccccc4F)C3=O)cc2)CC1,inactive,
CCSc1nc2ccccc2n1C(=O)/C=C\c1ccc(OC)c(OC)c1,14.1 µM (active),
Nc1nonc1-n1nnc(C(=O)N/N=C/c2ccccc2O)c1CN1CCCC1,10 µM (active),
CN(C)CCNc1ncnc2c1sc1nc(N3CCOCC3)c3c(c12)CC(C)(C)SC3,inactive,
CNc1nc2c(N)ncnc2n1[C@H]1O[C@@H](CO)[C@H](O)[C@@H]1O,,119% [at 11.4 µM] (inactive)

Compound,Potency,"activity change, negative = inhibition"
Nc1ccn([C@@H]2O[C@H](CO)[C@@H](O)C2O)c(=O)n1 (stereo partly specified),2.51 µM (active),
CCOC(=O)Cn1cc(C(=O)c2ccco2)c2ccccc21,,-4.82% [at 11.4 µM] (inactive)
Cc1ccc(C)c(N2CCN(C(=O)CCCCCn3c(=S)[nH]c4ccc(N5CCOCC5)cc4c3=O)CC2)c1,3.16 µM (active),
CN(C)C(=O)c1cccc(-c2cnc3c(NC=O)cc(-c4ccccc4N(C)C)cn23)c1,,-27.7% [at 11.4 µM] (inactive)
CCn1cc(C(=O)NCc2ccccc2)c(=O)c2cc(F)c(N3CCN(C(=O)c4ccco4)CC3)cc21,25.1 µM (active),
N#C/C(=C\c1ccc([N+](=O)[O-])o1)c1nc2ccccc2[nH]1,22.4 µM (active),
CCCCCc1ccc(OCCCC[n+]2cccc(C)c2)c(CCCCC)c1,4.47 µM (active),
O=C(c1ccc(Cn2c(=S)[nH]c3ccccc3c2=O)cc1)N1CCN(c2ccccn2)CC1,3.16 µM (active),
COc1ccccc1N(CC(=O)N/N=C(\C)c1ccccc1O)S(=O)(=O)c1ccc(C)cc1,11.2 µM (active),
C/C(=N\NC(=O)c1cc(-c2cccnc2)nc2ccccc12)c1ccc(O)cc1O,2.51 µM (active),
CC(Oc1ccc(F)cc1)C(=O)Nc1nc(-c2ccccn2)cs1 (stereo unspecified),2.51 µM (active),
O=C1c2cc(Cl)ccc2-c2c(O)cc(Cl)cc21,inactive,
O=C(CN1C(=O)c2ccccc2S1(=O)=O)Nc1ncc(Cl)cc1Cl,3.16 µM (active),
CN(C)c1nc(N/N=C/c2c[nH]c3ccccc23)nc(N2CCOCC2)n1,,-16.1% [at 11.4 µM] (inactive)
COc1ccc(Cl)cc1S(=O)(=O)N1CCN(C(=O)c2n[nH]c(=O)c3ccccc23)CC1,,-26.4% [at 11.4 µM] (inactive)
CC(=O)Oc1ccc(N(C(C)=O)S(=O)(=O)c2ccc(C)cc2C)c2ccccc12,17.8 µM (active),
Cc1ccc(C)c(N2CCN(C(=O)C34CC5CC(C3)CC(n3nnc(C)n3)(C5)C4)CC2)c1,11.2 µM (active),
O=[N+]([O-])c1cc(O)c2ncccc2c1,3.16 µM (active),
CCCCC(=O)NC(c1ccccc1Cl)c1ccc2cccnc2c1O (stereo unspecified),2.51 µM (active),
CCN(CC)S(=O)(=O)c1cc(NC(=O)C2CCN(c3ncnc4sc(C)c(C)c34)CC2)ccc1Cl,inactive,
CC[n+]1ccccc1/C=C1\Sc2ccc(C)cc2N1C,6.31 µM (active),
COc1cc(Nc2ncc3c(n2)CCN(C(=O)Nc2ccc(C(C)C)cc2)C3)cc(OC)c1OC,,-3.4% [at 11.4 µM] (inactive)

Compound,Potency,"activity change, negative = inhibition"
COc1cc(/C=C/c2ccc3cccc(O)c3n2)cc(OC)c1OC,inactive,
Cc1c(CC(=O)NCCCC(=O)O)c(=O)oc2cc3c(cc12)CCC(C)(C)O3,11.2 µM (active),
CN(C)CCCNc1nc2cc(-c3ccc(F)cc3)sc2c(=O)n1C,inactive,
O=C(NCC1CC1)c1ccc2c(c1)S(=O)(=O)c1cc(Cl)ccc1C2=O,,-10.6% [at 11.4 µM] (inactive)
CCCCN(C=O)c1c(CC)nc2ccc(C(=O)Nc3cc(-c4ccccc4)ccc3OC)cn12,22.4 µM (active),
Cc1sc2ncnc(NCC(O)c3ccc([N+](=O)[O-])cc3)c2c1C (stereo unspecified),5.62 µM (active),
CCCC/C(C)=N/NC(=O)c1cn(-c2ccccc2)nc1-c1ccccc1,,-28.6% [at 11.4 µM] (inactive)
CC1CCN(Cc2c(C(=O)N/N=C/c3cc(Br)ccc3O)nnn2-c2nonc2N)CC1,0.447 µM (active),
COc1ccc(Cn2c(-c3ccc(C)cc3)c[n+]3ccccc23)cc1,1 µM (active),
Oc1c(C(Nc2cccc(C(F)(F)F)c2)c2ccncc2)ccc2cccnc12 (stereo unspecified),3.98 µM (active),
CCOC(=O)N1CCN(c2ccnc3cc(Cl)ccc23)CC1,2.51 µM (active),
CNc1ccccc1C(=O)OC(C)C(=O)Nc1ccc(Cl)cn1 (stereo unspecified),,94.6% [at 11.4 µM] (inactive)
Nc1ccc(OC(=O)Nc2ccc(O)cc2)cc1,12.6 µM (active),
C=CCn1c(COc2ccccc2)nnc1SCC(=O)N/N=C/c1cc(Cl)ccc1O,inactive,
CCN(CC)CCn1nc2c3c(cccc3c1=O)-c1ccccc1-2,8.91 µM (active),
CCc1c(C)nc2ncnn2c1N1CCC(C(=O)Nc2ccc(C)cc2)CC1,12.6 µM (active),
Cn1nnnc1Sc1ncnc2scc(-c3ccc[nH]3)c12,20 µM (active),
Cc1ccc(NC(=O)CCC(=O)c2cc(C)sc2C)nc1,inactive,
COc1ccc2c(c1)CC(N1CCN(C)CC1)c1cc(OC)ccc1S2 (stereo unspecified),28.2 µM (active),
OC[C@@H]1CN(Cc2ccc(-c3ccccc3)cc2)C[C@H](n2cnc3c(Nc4ccccc4)ncnc32)O1,12.6 µM (active),
C=CCOC(=O)C1=C(C)NC(SCC)=C(C#N)C1c1ccc(Cl)cc1 (stereo unspecified),20 µM (active),
COc1ccc(C(=O)N2CCN(c3nc(C4CC4)nc4sc(C)c(C)c34)CC2)cc1,17.8 µM (active),

Compound,Potency,"activity change, negative = inhibition"
COc1ccc(/C=C/C(=O)c2cc3cccc(OC)c3oc2=O)cc1,inactive,
Cc1nc2ccc(NC(=O)c3ccc(S(=O)(=O)N(C)c4ccccc4)cc3)cc2s1,3.98 µM (active),
CCOC(=O)C1CCN(c2ncnc3c2cnn3-c2ccc(Cl)cc2)CC1,2.24 µM (active),
N#Cc1ccc(/C=C\c2nccc3c2[nH]c2ccccc23)cc1,,-24% [at 11.4 µM] (inactive)
Cc1c(N/N=C(\C#N)C(=O)c2ccccc2)c(=O)n(-c2ccccc2)n1C,3.98 µM (active),
Oc1ccc(C[C@@H]2CNCCN2CCc2cc(C(F)(F)F)cc(C(F)(F)F)c2)cc1,,-21.2% [at 11.4 µM] (inactive)
COc1cc(C#Cc2c(-c3cncn3C)n(C)c3ccc(-c4ccc(CN5CCOCC5)cc4)cc23)cc(OC)c1,,-6.42% [at 11.4 µM] (inactive)
COc1cnc(-c2ccccn2)nc1NC(C)C,8.91 µM (active),
O=C(Nc1nc(-c2ccccn2)cs1)c1ccccc1-n1cnnn1,3.55 µM (active),
CCCCN1C(=O)/C(=C2/Sc3ccccc3N2C)S/C1=N\c1ncn[nH]1,inactive,
O=C(c1ccc2c(c1)OCO2)N(Cc1cccs1)C1(C(=O)NC2CCCCC2)CCCCC1,28.2 µM (active),
COc1ccc(OC)c(C(=O)/C=C/c2ccccc2C(F)(F)F)c1,,-8.72% [at 11.4 µM] (inactive)
O=C(CN1C(=O)c2ccccc2S1(=O)=O)c1ccc(Cl)cc1Cl,1 µM (active),
Cc1cc2sc3ccc(C#CC4(O)CCCCC4)cc3c(=O)c2cc1C,0.0316 µM (active),
Cc1ccc2nc(-c3ccccc3)nn2c1,2 µM (active),
COc1ccc(-c2n(CC(=O)OC3CC(C)CCC3C(C)C)c3ccccc3[n+]2C)cc1 (stereo unspecified),3.16 µM (active),
CN(Cc1ccccc1)C1=CC(=[N+]2CCCC2)CC(C)(C)C1,0.447 µM (active),
Cc1cc(C)cc(NC(=O)CCC(=O)Nc2cc(C)on2)c1,,165% [at 11.4 µM] (inactive)
COc1cc2cc(C(=O)NC(C)c3cccc4ccccc34)c(N)nc2cc1OC (stereo unspecified),,-29.5% [at 11.4 µM] (inactive)
Cc1nn(-c2ccccn2)c2c1C(=O)CC(C)(C)C2N=[N+]=[N-] (stereo unspecified),,-24.8% [at 11.4 µM] (inactive)
